Measured values: PubChem BioAssay AID796 (Columbia University Molecular Screening Center, 2007)
The whole screen tested about 94,000 compounds, of which about 410 (0.44%) were called active. Shown is part of a subset that was picked to be rich in actives. A number with no mark means an inactive call.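 How the source made its calls: active means inhibition above about 30% together with a positive call from visual inspection of the well image (limit read from the data); inconclusive means inhibition above a set limit but visual check negative; inactive means inhibition not above a set limit, visual check negative.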

Assay: inhibitors of IL-1B driven NFkB p65 nuclear import, primary screen, imaging, HUVEC, IL-1B stimulus, high-content imaging (AID 796);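 further: nuclear over cytoplasmic p65 intensity ratio measured by imaging; 0% = IL-1B stimulated DMSO wells and 100% = unstimulated DMSO wells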
Settings: HUVEC IL-1B NFkB p65 nuclear translocation imaging; at 2 µM; stronger effect = higher value

SMILES | inhibition
CCOC(=O)c1c(NC(=O)CSc2nnc(C)c(=O)[nH]2)sc2c1CCC2 | 7.7%
Cc1nc(N2CCOCC2)nc2c1CCCC2 | 1.7%
O=C(/C=C/c1ccco1)Nc1ccc(Oc2ccccc2)cc1 | -2.7%
CCC1(C)Cc2c(sc3[nH]c(=S)n(Cc4ccccc4)c(=O)c23)CO1 (centres undefined) | -4.8%
COc1ccc(C(=O)Oc2cc(/C=N/NS(=O)(=O)c3ccc(C)cc3)ccc2OC)cc1 | -13.4%
O=C(NCc1ccccc1Cl)c1csc2c1CCCCC2 | 6.8%
Cc1occc1C(=O)NNC(=S)NCC(C)C | -8.5%
COc1ccc(/C=N/Nc2nc3ccccc3o2)cc1OC | 45.9% (active)
O=S(=O)(c1ccc(Br)cc1)n1ccc2ccccc21 | 5.3%
Cc1cc(C)cc(N(C(C)C(=O)Nc2c(C)n(C)n(-c3ccccc3)c2=O)S(C)(=O)=O)c1 (centres undefined) | 47.4% (active)
COC(=O)c1c(CCl)noc1C(=O)NC(C)C | -0.8%
Cc1[nH]nc(-c2ccc(OCc3cnn(-c4ccccc4)c3)cc2O)c1Oc1ccc(Cl)cc1 | -4.6%
Cc1ccc(S(=O)(=O)N(CC(=O)N/N=C/c2ccc(F)cc2)c2cccc3cccnc23)cc1 | 9.5%
N#C/C(=C/c1ccc(Cl)cc1)NC(=O)c1ccccc1 | 0.7%
CCOCC(=O)Nc1sc2c(c1C(=O)OCC)CCCC2 | 31.1% (active)
CNC(=S)NNC(=O)c1sccc1OCc1ccccc1 | -4%
CN(C)/C=C(\C#N)C(=O)c1cccnc1Oc1ccc(F)cc1F | 5.5%
CN(C)c1ccnc2sc3c(=O)n(-c4ccc(Cl)cc4)cnc3c12 | -8.3%
Cc1cccc(NC(=O)c2ccccc2NC(=O)C(C)(C)C)n1 | -6.8%
Cc1ccc(N(CC(=O)Nc2cc(C)cc(C)c2)S(=O)(=O)c2cccc3nonc23)cc1 | 0.6%

SMILES | inhibition
Cc1ccc(C(=O)/C=C/c2c(C)nn(-c3ccccc3)c2Cl)cc1 | 15.3%
COC(=O)C(NC(=O)c1ccc(OC)cc1)(Nc1ncc(S(=O)(=O)c2ccc([N+](=O)[O-])cc2)s1)C(F)(F)F (centres undefined) | 10.1%
CC(C)NC(=O)C(=O)N/N=C/c1ccco1 | -6.9%
CCc1ccc(/C=N/NC(=O)c2ccc(OC3CCCC3)cc2)s1 | 0.3%
O=C(CN1CCCCCC1)Nc1ccc(Br)cc1Br | 5.3%
c1ccc2c(C[n+]3csc4ccccc43)cccc2c1 | -13.2%
CCOC(=O)/C(C#N)=C\c1c(C)cc(C)c(COC(C)=O)c1C | 8.2%
Cc1ccc(-n2nc(N)c3c(=O)oc(N(C)C)nc32)cc1 | -5.7%
CC(=O)c1cn(CCCCCCCCCCn2cc(C(C)=O)c(=O)[nH]c2=O)c(=O)[nH]c1=O | -1.7%
O=C(/C=C/Sc1ncn[nH]1)c1ccc(Cl)cc1 | 47.7% (active)
COc1cc(/C=N/Nc2nn3cnnc3c3ccccc23)cc(OC)c1OC | -1.1%
COc1cccc(NC(=O)Cc2ccc(C)cc2)c1 | 3.1%
Cc1noc(C)c1CSCC(=O)Nc1nc2ccc(Oc3ccccc3)cc2s1 | -3.4%
CCOC(=O)CNC(=O)CSc1nc2cccnc2n1CC | -2.1%
Cc1cccc(C(=O)Nc2ccccc2N2CCN(c3ccc(F)cc3)CC2)c1 | 4.6%
COc1ccc(NC(=O)CSc2nc(NS(=O)(=O)c3ccc(C)cc3)cc(=O)[nH]2)cc1 | 0.1%
CCOc1ccc(S(=O)(=O)Nc2nc3cc(OC)ccc3s2)cc1 | -6%
O=C1NC(c2cc3c(cc2Cl)OCO3)Oc2ccccc21 (centres undefined) | -2.5%
CCOc1ccc(Nc2nc(Cc3nnc(SCC(=O)NC4CCCC4)n3C)cs2)cc1 | -8.9%
CCCCOc1ccc(C(=O)NCc2ccncc2)cc1 | -7.4%

SMILES | inhibition
O=C(NC1CCN(C(=S)NCc2ccco2)CC1)c1ccc(F)cc1 | -2.5%
Cc1ccc(-n2nc3c(c2NC(=O)c2ccc4c(c2)OCO4)CSC3)c(C)c1 | 36% (active)
Cc1ccc(C)n1-c1ccncc1 | 34.7% (active)
Cc1ccccc1NC(=O)C(C)c1ccc(-c2ccccc2)c(F)c1 (centres undefined) | -13%
Cc1ccc(NC(=S)Nc2ncccc2C)c(C)c1 | 8.4%
CCc1ccccc1NC(=O)CSc1nnc([C@@H](NC(=O)OC(C)(C)C)C(C)C)o1 | 0.3%
Cc1n[nH]c(=O)n1-c1ccc(Oc2ccccc2)cc1 | 3.9%
Cc1nn(C)c(Oc2ccc(Cl)cc2)c1C=O | -7.4%
CCCOc1ccccc1C1CC(=O)Nc2cc3c(cc21)OCO3 (centres undefined) | -2.7%
CN(C)c1ccnc(Oc2ccc(F)cc2)c1C#N | -4.4%
CN(CC(=O)Nc1cccc2c1CCCC2)S(=O)(=O)c1ccc(Cl)cc1 | 8.4%
Cc1ccc(SCC(=O)Nc2ncc(C)s2)cc1 | -75.7%
CC(C)C(NS(=O)(=O)c1cccs1)C(=O)Nc1nc(C(C)(C)C)cs1 (centres undefined) | 1.6%
O=C(NCCc1ccccc1)c1ccc(NC2=NC3CS(=O)(=O)CC3S2)cc1 (centres undefined) | 0.8%
COc1ccccc1NC(=S)NC(=O)C(C)C | 13.7%
COc1cc(C(=O)N2CCN(C/C=C/c3ccccc3)CC2)cc(OC)c1C | -3.7%
O=C(CSCc1c(Cl)cccc1Cl)NN1C(=O)c2ccccc2C1=O | 7.6%
COc1ccc(OCC(=O)N2CCN(C(=O)COc3ccccc3)CC2)cc1 | -0.4%
CC1C/C(=N/NC(=O)c2cccs2)CC(C)(C)C1 (centres undefined) | 25.5%
